Laboratory results: the supplement of paper PMC12645437, “Orthogonal IMiD-Degron Pairs Induce Selective Protein Degradation in Cells” (ACS Chemical Biology, 2025)
Whole data set: some 8,300 sequences, median “log2 fold change of degron read counts, EGFP-low vs EGFP+ sorted cells (limma voom), compound-induced degradation” near -1.1, cut for the highest 2% near 3.2. Many of the other results were omitted from the sample, so the highest values are more common in it than they were.

Molecular target: T1, CRBN, Q96SW2
T1 chain: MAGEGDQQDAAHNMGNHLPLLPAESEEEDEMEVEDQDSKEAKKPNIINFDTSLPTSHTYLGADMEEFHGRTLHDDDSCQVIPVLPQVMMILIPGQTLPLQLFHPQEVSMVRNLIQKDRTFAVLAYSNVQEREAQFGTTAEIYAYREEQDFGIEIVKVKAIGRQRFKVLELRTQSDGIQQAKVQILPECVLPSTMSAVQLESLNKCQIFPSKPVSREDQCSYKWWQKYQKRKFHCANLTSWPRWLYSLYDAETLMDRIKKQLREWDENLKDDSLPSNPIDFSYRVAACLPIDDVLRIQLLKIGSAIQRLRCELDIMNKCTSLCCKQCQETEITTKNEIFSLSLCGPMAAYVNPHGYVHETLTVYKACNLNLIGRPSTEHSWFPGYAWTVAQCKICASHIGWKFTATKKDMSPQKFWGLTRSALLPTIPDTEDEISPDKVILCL
Assay: log2 fold change of degron read counts, EGFP-low vs EGFP+ sorted cells (limma voom), compound-induced degradation; higher = more compound-induced degradation of the degron-EGFP fusion; degrons are variants of IKZF1/3 zinc finger 2; compound dose not given here
Details: Jurkat, 18 h

[1] = compound: compound 19 (5-tert-butyl-thalidomide)
[2] = compound: compound 22 (5-morpholino-thalidomide)
[3] = compound: compound 33 (diphenyl IMiD analogue)
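Also: pooled lentiviral library of zinc finger degron-EGFP fusions in mCherry-positive Jurkat cells, FACS-sorted after compound exposure, with degron abundance counted by next-generation sequencing.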

For FRCPQCGARFTQKGNLLRHIKL [46F_47R_49P_50Q_52G_53A_54R_55F_67L_, Q9UKT9], the “log2 fold change of degron read counts” value [1] was -2.3, the “log2 fold change of degron read counts” value [2] was -2.09 and the “log2 fold change of degron read counts” value [3] was -1.12. The “log2 fold change of degron read counts” value (compound: thalidomide) was -1.27.

For FLCPQCGAKFTQKGNLLRHIKL [46F_47L_49P_50Q_52G_53A_54K_55F_67L_, Q9UKT9], the “log2 fold change of degron read counts” value [1] was -2.44, the “log2 fold change of degron read counts” value [2] was -2.82 and the “log2 fold change of degron read counts” value [3] was -1.39. For the same sequence, the “log2 fold change of degron read counts” value (compound: thalidomide) was -0.831.

With FKCEVCGAQFTQKGNLLRHIKL [46F_47K_49E_50V_52G_53A_54Q_55F_67L_, Q9UKT9] the “log2 fold change of degron read counts” value [1] was -0.0625, the “log2 fold change of degron read counts” value [2] was -2.24 and the “log2 fold change of degron read counts” value [3] was -2.07. For the same sequence, the “log2 fold change of degron read counts” value (compound: thalidomide) was -0.411.

With FFCEICGRAFTQKGNLLRHIKL [46F_47F_49E_50I_52G_53R_54A_55F_67L_, Q9UKT9] the “log2 fold change of degron read counts” value [1] was 0.601, the “log2 fold change of degron read counts” value [2] was -0.248 and the “log2 fold change of degron read counts” value [3] was 0.402. For the same sequence, the “log2 fold change of degron read counts” value (compound: thalidomide) was -1.11.

With FKCEICGHPFTQKGNLLRHIKL [46F_47K_49E_50I_52G_53H_54P_55F_67L_, Q9UKT9] the “log2 fold change of degron read counts” value [1] was -2.59, the “log2 fold change of degron read counts” value [2] was -2.5 and the “log2 fold change of degron read counts” value [3] was -2.61. For the same sequence, the “log2 fold change of degron read counts” value (compound: thalidomide) was -0.946.

With FKCPICGRFFTQKGNLLRHIKL [46F_47K_49P_50I_52G_53R_54F_55F_67L_, Q9UKT9] the “log2 fold change of degron read counts” value [1] was -1.81, the “log2 fold change of degron read counts” value [2] was -1.89 and the “log2 fold change of degron read counts” value [3] was -2.21. The “log2 fold change of degron read counts” value (compound: thalidomide) was -1.32.

FRCDICGANFTQKGNLLRHIKL [46F_47R_49D_50I_52G_53A_54N_55F_67L_, Q9UKT9] was tested, and the “log2 fold change of degron read counts” value [1] was -1.48, the “log2 fold change of degron read counts” value [2] was -1.55 and the “log2 fold change of degron read counts” value [3] was 0.418. The “log2 fold change of degron read counts” value (compound: thalidomide) was -0.326.

With FDCNVCGAYFTQKGNLLRHIKL [46F_47D_49N_50V_52G_53A_54Y_55F_67L_, Q9UKT9] the “log2 fold change of degron read counts” value [1] was -1.56, the “log2 fold change of degron read counts” value [2] was -2.08 and the “log2 fold change of degron read counts” value [3] was -0.374. The “log2 fold change of degron read counts” value (compound: thalidomide) was -0.686.

FICSVCGHEFTQKGNLLRHIKL [46F_47I_49S_50V_52G_53H_54E_55F_67L_, Q9UKT9] was tested, and the “log2 fold change of degron read counts” value [1] was -3.46, the “log2 fold change of degron read counts” value [2] was -3.92 and the “log2 fold change of degron read counts” value [3] was -3.21. The “log2 fold change of degron read counts” value (compound: thalidomide) was -3.41.

With FNCPVCGAQFTQKGNLLRHIKL [46F_47N_49P_50V_52G_53A_54Q_55F_67L_, Q9UKT9] the “log2 fold change of degron read counts” value [1] was 2.01, the “log2 fold change of degron read counts” value [2] was 1.68 and the “log2 fold change of degron read counts” value [3] was 0.869. For the same sequence, the “log2 fold change of degron read counts” value (compound: thalidomide) was 0.953.

In the case of FQCPVCGAQFTQKGNLLRHIKL [46F_47Q_49P_50V_52G_53A_54Q_55F_67L_, Q9UKT9], the “log2 fold change of degron read counts” value [1] is reported as 0.712, the “log2 fold change of degron read counts” value [2] is reported as 2.48 and the “log2 fold change of degron read counts” value [3] is reported as 2.51. For the same sequence, the “log2 fold change of degron read counts” value (compound: thalidomide) was 3.59.

For FDCPVCGAQFTQKGNLLRHIKL [46F_47D_49P_50V_52G_53A_54Q_55F_67L_, Q9UKT9], the “log2 fold change of degron read counts” value [1] was 1.44, the “log2 fold change of degron read counts” value [2] was 0.833 and the “log2 fold change of degron read counts” value [3] was 1.04. The “log2 fold change of degron read counts” value (compound: thalidomide) was 2.23.

FGCPVCGAQFTQKGNLLRHIKL [46F_47G_49P_50V_52G_53A_54Q_55F_67L_, Q9UKT9] was tested, and the “log2 fold change of degron read counts” value [1] was 3.8, the “log2 fold change of degron read counts” value [2] was 2.65 and the “log2 fold change of degron read counts” value [3] was 1.73. For the same sequence, the “log2 fold change of degron read counts” value (compound: thalidomide) was 1.07.

With FHCPVCGAQFTQKGNLLRHIKL [46F_47H_49P_50V_52G_53A_54Q_55F_67L_, Q9UKT9] the “log2 fold change of degron read counts” value [1] was 1.78, the “log2 fold change of degron read counts” value [2] was 2.55 and the “log2 fold change of degron read counts” value [3] was 2.19. For the same sequence, the “log2 fold change of degron read counts” value (compound: thalidomide) was 1.13.

In the case of FICPVCGAQFTQKGNLLRHIKL [46F_47I_49P_50V_52G_53A_54Q_55F_67L_, Q9UKT9], the “log2 fold change of degron read counts” value [1] is reported as -0.745, the “log2 fold change of degron read counts” value [2] is reported as 2.74 and the “log2 fold change of degron read counts” value [3] is reported as 2.89. For the same sequence, the “log2 fold change of degron read counts” value (compound: thalidomide) was 2.73.

With FLCDVCGALFTQKGNLLRHIKL [46F_47L_49D_50V_52G_53A_54L_55F_67L_, Q9UKT9] the “log2 fold change of degron read counts” value [1] was -2.27, the “log2 fold change of degron read counts” value [2] was -2.28 and the “log2 fold change of degron read counts” value [3] was -1.03. The “log2 fold change of degron read counts” value (compound: thalidomide) was -1.23.

FNCPVCGAVFTQKGNLLRHIKL [46F_47N_49P_50V_52G_53A_54V_55F_67L_, Q9UKT9] was tested, and the “log2 fold change of degron read counts” value [1] was 0.592, the “log2 fold change of degron read counts” value [2] was 0.118 and the “log2 fold change of degron read counts” value [3] was 0.729. The “log2 fold change of degron read counts” value (compound: thalidomide) was 0.198.
